# Results filed as inconclusive are left out. Entries that show only a call come without a potency. The source made the active and inactive calls. The call rests on the fitted dose curve; in most records, active means well fitted curve in the direction sought with a large enough effect; inconclusive means small, poorly fitted or top-dose-only effect, or another doubt; inactive means no such curve, though single readings can be large; an effect the other way counts as inactive or inconclusive.
# Assays:
# [1] = qHTS of pediatric cancer cell lines to identify multiple opportunities for drug repurposing: Primary screen for TC32 cells (AID 1347089); further: nearly all actives have a fitted effect of over 60% in size
# Procedure, shortened: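 Luminescent ATP read-out (CellTiter-Glo) of metabolically active TC32 cells after 48 h exposure. Concentration-response curves came from 11-point (MIPE, 0.78 nM–46 µM) or 8-point (NPC, 0.59 nM–46 µM) primary titrations; follow-up used 11 points.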
# [2] = qHTS of pediatric cancer cell lines to identify multiple opportunities for drug repurposing: Primary screen for DAOY cells (AID 1347090); further: nearly all actives have a fitted effect of over 55% in size
# Procedure, shortened: (§1)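 Viability measured as metabolically active cells via CellTiter-Glo luminescence following 48 hours of compound exposure, 11-point dilutions in confirmatory testing. 500-1,000 cells/well plated 5 hours before dosing; controls were DMSO and 2.3 µM bortezomib.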
# [3] = qHTS of pediatric cancer cell lines to identify multiple opportunities for drug repurposing: Primary screen for A673 cells (AID 1347092); further: nearly all actives have a fitted effect of over 45% in size
# Procedure, shortened: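 Cell viability of A673 measured by CellTiter-Glo ATP luminescence after 48 hours compound exposure. Dilution series spanned 0.78 nM to 46 µM (MIPE, 11-point) or 0.59 nM to 46 µM (NPC, 8-point); bortezomib 2.3 uM positive control.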
# [4] = qHTS of pediatric cancer cell lines to identify multiple opportunities for drug repurposing: Primary screen for SK-N-MC cells (AID 1347093)
# Procedure, shortened: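 Metabolically active cells were quantified by ATP-dependent luminescence (CellTiter-Glo, 15 min at room temperature) following 48 h treatment. Cells had been plated at 500-1,000 per well and settled for 5 h beforehand.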
# [5] = qHTS of pediatric cancer cell lines to identify multiple opportunities for drug repurposing: Primary screen for BT-37 cells (AID 1347094)
# Procedure, shortened: (§2)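 Readout: CellTiter-Glo luminescence, 48 h treatment. Controls DMSO (neutral) and bortezomib 2.3 µM final (positive). Potency and efficacy taken from primary-screen concentration-response curves.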
# [6] = qHTS of pediatric cancer cell lines to identify multiple opportunities for drug repurposing: Primary screen for U-2 OS cells (AID 1347096); further: nearly all actives have a fitted effect of over 50% in size
# Procedure, shortened: (§3)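 Viability after 48 h compound treatment at 37C, 500-1,000 cells/well, read as ATP luminescence with CellTiter-Glo. Primary screens used 11-point (MIPE, 0.78 nM-46 µM) or 8-point (NPC, 0.59 nM-46 µM) final concentrations; follow-up screens used 11-point dilutions.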
# [7] = qHTS of pediatric cancer cell lines to identify multiple opportunities for drug repurposing: Primary screen for NB1643 cells (AID 1347099); further: nearly all actives have a fitted effect of over 50% in size
# Procedure, shortened: as §2
# [8] = qHTS of pediatric cancer cell lines to identify multiple opportunities for drug repurposing: Primary screen for Rh18 cells (AID 1347102); further: nearly all actives have a fitted effect of over 65% in size
# Procedure, shortened: as §3
# [9] = qHTS of pediatric cancer cell lines to identify multiple opportunities for drug repurposing: Primary screen for OHS-50 cells (AID 1347103); further: nearly all actives have a fitted effect of over 40% in size
# Procedure, shortened: (§4)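 Cells (500-1,000/well) rested 5 h, then received compounds for 48 h; metabolically active cells were measured by CellTiter-Glo luminescence. Final concentrations spanned up to 46 µM (MIPE, 11-point) or 0.59 nM-46 µM (NPC, 8-point) in primary screens, 11-point in follow-ups.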
# [10] = qHTS of pediatric cancer cell lines to identify multiple opportunities for drug repurposing: Primary screen for RD cells (AID 1347104); further: nearly all actives have a fitted effect of over 55% in size
# Procedure, shortened: as §2
# [11] = qHTS of pediatric cancer cell lines to identify multiple opportunities for drug repurposing: Primary screen for MG 63 (6-TG R) cells (AID 1347105); further: nearly all actives have a fitted effect of over 50% in size
# Procedure, shortened: as §2
# [12] = qHTS of pediatric cancer cell lines to identify multiple opportunities for drug repurposing: Primary screen for control Hh wild type fibroblast cells (AID 1347106); further: nearly all actives have a fitted effect of over 55% in size
# Procedure, shortened: as §3
# [13] = qHTS of pediatric cancer cell lines to identify multiple opportunities for drug repurposing: Primary screen for SJ-GBM2 cells (AID 1347091)
# Procedure, shortened: as §1
# [14] = qHTS of pediatric cancer cell lines to identify multiple opportunities for drug repurposing: Primary screen for NB-EBc1 cells (AID 1347095)
# Procedure, shortened: as §2
# [15] = qHTS of pediatric cancer cell lines to identify multiple opportunities for drug repurposing: Primary screen for SK-N-SH cells (AID 1347098); further: nearly all actives have a fitted effect of over 65% in size
# Procedure, shortened: as §4
# [16] = qHTS of pediatric cancer cell lines to identify multiple opportunities for drug repurposing: Primary screen for LAN-5 cells (AID 1347100)
# Procedure, shortened: as §3
# [17] = qHTS of pediatric cancer cell lines to identify multiple opportunities for drug repurposing: Primary screen for BT-12 cells (AID 1347101); further: nearly all actives have a fitted effect of over 25% in size
# Procedure, shortened: as §4
# [18] = qHTS of pediatric cancer cell lines to identify multiple opportunities for drug repurposing: Primary screen for Saos-2 cells (AID 1347097); further: nearly all actives have a fitted effect of over 40% in size
# Procedure, shortened: as §2
# Potency means the concentration at half of the fitted maximal effect.
SMILES,Potency [1],Potency [2],Potency [3],Potency [4],Potency [5],Potency [6],Potency [7],Potency [8],Potency [9],Potency [10],Potency [11],Potency [12],Potency [13],Potency [14],Potency [15],Potency [16],Potency [17],Potency [18]
O=C(OCCOCCO)c1ccccc1Nc1cccc(C(F)(F)F)c1,inactive,inactive,inactive,inactive,inactive,inactive,inactive,inactive,24.6 µM (active),inactive,inactive,inactive,,,,,,
CC(=O)OCC(=O)[C@@]12OC(C)(C)O[C@@H]1C[C@H]1[C@@H]3C[C@H](F)C4=CC(=O)C=C[C@]4(C)[C@@]3(F)[C@@H](O)C[C@@]12C,inactive,,inactive,,,inactive,inactive,inactive,,inactive,inactive,inactive,inactive,inactive,inactive,inactive,inactive,
C[n+]1c2cc(N)ccc2cc2ccc(N)cc21 (tested in a mixture with another compound),14900 nM (active),21.1 µM (active),,8.41 µM (active),3470 nM (active),13.3 µM (active),7500 nM (active),8.41 µM (active),17.4 µM (active),15 µM (active),,,,11.9 µM (active),3.86 µM (active),5.96 µM (active),3.89 µM (active),
CC(=O)Oc1ccc2c(c1)CC[C@@H]1[C@@H]2CC[C@]2(C)[C@@H](O)CC[C@@H]12,inactive,inactive,,,,inactive,inactive,inactive,,inactive,inactive,inactive,,,,,,23.7 µM (active)
O=C1[C@H]2CCCC[C@H]2C(=O)N1CCCCN1CCN(c2nsc3ccccc23)CC1,inactive,inactive,,inactive,inactive,inactive,inactive,inactive,,inactive,inactive,inactive,,inactive,inactive,,,
CCOC(=O)COc1ccc2c(C)c(CCN(CC)CC)c(=O)oc2c1Cl,inactive,inactive,inactive,inactive,inactive,inactive,inactive,inactive,inactive,inactive,inactive,inactive,,inactive,inactive,inactive,inactive,inactive
Clc1ccc2c(c1)CCc1cccnc1C2=C1CCNCC1,inactive,inactive,,inactive,inactive,inactive,inactive,,15.5 µM (active),,inactive,inactive,,,,,,
COc1cccc2c1C(=O)c1c(O)c3c(c(O)c1C2=O)C[C@@](O)(C(C)=O)C[C@@H]3O[C@H]1C[C@H](N)[C@H](O)[C@H](C)O1,236 nM (active),1.06 µM (active),0.266 µM (active),0.0841 µM (active),110 nM (active),6.68 µM (active),133 nM (active),0.473 µM (active),0.347 µM (active),1.19 µM (active),4.22 µM (active),16.8 µM (active),,,0.386 µM (active),,0.55 µM (active),0.266 µM (active)
O=C(CCN1CCC(c2ccccc2)C1)c1ccc2c(c1)OCCO2 (configuration not stated),inactive,,,,inactive,inactive,,inactive,,,,inactive,inactive,23.7 µM (active),,,,23.7 µM (active)
C#C[C@]1(OC(C)=O)CC[C@H]2[C@@H]3CCC4=C[C@@H](OC(C)=O)CC[C@@H]4[C@H]3CC[C@@]21C,inactive,inactive,,,,,inactive,inactive,15.5 µM (active),,inactive,inactive,inactive,,inactive,,,
C[C@H]1C[C@H]2[C@@H]3CCC4=CC(=O)C=C[C@]4(C)[C@@]3(Cl)[C@@H](O)C[C@]2(C)[C@@]1(O)C(=O)CO,inactive,inactive,inactive,15 µM (active),inactive,,inactive,inactive,24.6 µM (active),inactive,inactive,inactive,,inactive,inactive,inactive,inactive,inactive
COC(=O)C1=C(C)NC(C)=C(C(=O)O[C@@H]2CCCN(Cc3ccccc3)C2)[C@@H]1c1cccc([N+](=O)[O-])c1,inactive,inactive,inactive,,,,inactive,,19.5 µM (active),inactive,,inactive,,,30.7 µM (active),,,
Oc1c(Cl)cc(Cl)cc1Sc1cc(Cl)cc(Cl)c1O,inactive,inactive,inactive,,inactive,inactive,,inactive,,inactive,,inactive,,,,,inactive,
CCN(CCCc1ccccc1)CCCc1ccccc1,inactive,inactive,inactive,,,inactive,inactive,inactive,,,inactive,inactive,,,,inactive,,inactive
Cc1c(C)n(Cc2ccccc2)c2ccc(C(=O)OCCN(C)C)cc12,inactive,inactive,inactive,,inactive,inactive,inactive,,,inactive,,inactive,,,,inactive,,
COc1cccc(CCc2ccccc2OCC(CN(C)C)OC(=O)CCC(=O)O)c1 (configuration not stated),inactive,inactive,,,inactive,inactive,inactive,,,,inactive,inactive,,inactive,17.2 µM (active),,,inactive

SMILES,Potency [1],Potency [2],Potency [3],Potency [4],Potency [5],Potency [6],Potency [7],Potency [8],Potency [9],Potency [10],Potency [11],Potency [12],Potency [13],Potency [14],Potency [15],Potency [16],Potency [17],Potency [18]
CN(C)CC/C=C1\c2ccccc2Sc2ccc(Cl)cc21,inactive,inactive,,,,,inactive,,30.9 µM (active),,inactive,inactive,,,,,,
Cc1ccccc1C(=O)Nc1ccc(C(=O)N2CCCC(N(C)C)c3ccccc32)cc1 (configuration not stated),inactive,,8.41 µM (active),6.68 µM (active),,inactive,,,21.9 µM (active),,,inactive,9.44 µM (active),2.99 µM (active),,18.8 µM (active),,6.68 µM (active)
CCCC(=O)O[C@]1(C(=O)CO)CC[C@H]2[C@@H]3CCC4=CC(=O)CC[C@]4(C)[C@H]3[C@@H](O)C[C@@]21C,inactive,,inactive,inactive,inactive,inactive,inactive,inactive,,inactive,inactive,inactive,inactive,inactive,inactive,inactive,inactive,inactive
CN1CCC(=C2c3ccccc3Sc3ccccc32)CC1,inactive,inactive,,,,inactive,inactive,,17.4 µM (active),,inactive,inactive,,inactive,19.4 µM (active),inactive,,
CCCCOc1cc(C(=O)NCCN(CC)CC)c2ccccc2n1,inactive,inactive,,,,inactive,,inactive,inactive,,inactive,inactive,,inactive,,,,inactive
CC(C)=CCC1C(=O)N(c2ccccc2)N(c2ccccc2)C1=O,inactive,inactive,,,inactive,inactive,,inactive,,inactive,inactive,inactive,,21.1 µM (active),,29.9 µM (active),,
CC/C(=C(/CC)c1ccc(O)cc1)c1ccc(O)cc1,inactive,21.1 µM (active),,6.68 µM (active),,inactive,,,15.5 µM (active),,,inactive,,,5.45 µM (active),,,
CC(=O)c1ccc2c(c1)N(CCCN1CCC(CCO)CC1)c1ccccc1S2,inactive,inactive,,inactive,,,inactive,,,,inactive,inactive,,inactive,,inactive,,inactive
CN(C)CCCOc1nn(Cc2ccccc2)c2ccccc12,inactive,inactive,,,,,inactive,inactive,,,inactive,inactive,,,15.4 µM (active),,,inactive
CCN(CCCCOC(=O)c1ccc(OC)c(OC)c1)C(C)Cc1ccc(OC)cc1 (configuration not stated),inactive,inactive,inactive,inactive,,,inactive,inactive,,inactive,inactive,inactive,,,,inactive,,
C=C1C(=C/C=C2\CCC[C@]3(C)[C@@H]([C@H](C)/C=C/[C@@H](O)C4CC4)CC[C@@H]23)C[C@@H](O)C[C@@H]1O,inactive,inactive,,,,,,inactive,30.9 µM (active),inactive,inactive,inactive,inactive,,,,,
COc1cccc2c1C(=O)c1c(O)c3c(c(O)c1C2=O)C[C@@](O)(C(=O)CO)C[C@@H]3O[C@H]1C[C@H](N)[C@H](O)[C@H](C)O1,745 nM (active),4.22 µM (active),1.06 µM (active),0.668 µM (active),347 nM (active),,473 nM (active),1.88 µM (active),1.1 µM (active),2.37 µM (active),5.31 µM (active),1.68 µM (active),,,0.217 µM (active),,1.38 µM (active),13.3 µM (active)
CCCCCCc1ccc(O)cc1O,inactive,inactive,,inactive,inactive,inactive,inactive,inactive,,inactive,inactive,inactive,,,,inactive,inactive,
CCN(CC)CCOC(=O)C(c1ccccc1)C1CCCCC1 (configuration not stated),inactive,inactive,,,,inactive,inactive,inactive,21.9 µM (active),,inactive,inactive,,,30.7 µM (active),inactive,,23.7 µM (active)
COc1cc(N)c(Cl)cc1C(=O)NC1CCN(CCCOc2ccc(F)cc2)CC1OC (configuration not stated),inactive,inactive,,,inactive,inactive,inactive,inactive,30.9 µM (active),,inactive,inactive,,inactive,,inactive,,inactive
CCCCOc1ccc(C(=O)CCN2CCCCC2)cc1,inactive,inactive,,,,inactive,,,,,,inactive,,21.1 µM (active),,,,23.7 µM (active)

# — PubChem BioAssay (NCATS)
